Broadly, the inhibition is the drop in the measured response relative to a control, in per cent.

We go through 99 compounds from PubChem BioAssay AID796 (Columbia University Molecular Screening Center, 2007).

SMILES strings stand for the structures. The whole screen tested about 94,000 compounds, of which about 410 (0.44%) were called active.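 How the source made its calls: active means inhibition above about 30% together with a positive call from visual inspection of the well image (limit read from the data); inconclusive means inhibition above a set limit but visual check negative; inactive means inhibition not above a set limit, visual check negative.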 Only a selection was taken, and actives are over-represented in it overall.

This assay can be described thus: inhibitors of IL-1B driven NFkB p65 nuclear import, primary screen, imaging, HUVEC, IL-1B stimulus, high-content imaging (AID 796).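 Further: nuclear over cytoplasmic p65 intensity ratio measured by imaging; 0% = IL-1B stimulated DMSO wells and 100% = unstimulated DMSO wells.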 The settings on record: HUVEC IL-1B NFkB p65 nuclear translocation imaging; at 2 µM; active compounds read high.
Regarding `COc1cccc(NC(=O)Cc2ccc(C)cc2)c1`, the inhibition is 3.1% (inactive).
The result for `CCn1c2ccccc2c2cc(NC(=O)C/C(C)=N/NC(=O)c3ccccc3N)ccc21` reads -8.3% (inactive); that for `CCC(C)NC(=O)c1ccccc1NC(=O)c1ccccc1N(C)S(C)(=O)=O` (centres undefined), -10.8% (inactive); that for `COc1ccc(CC(=O)Nc2ccc(-c3nnc(-c4ccc(C)cc4)o3)cc2)cc1`, -3.1% (inactive).
The result for `CN(C)/C=C(\C#N)C(=O)c1cccnc1Oc1cccc(F)c1` reads -5.1% (inactive); that for `COc1ccc(Cl)cc1NC(=O)CN(C)C(=O)CNC(=O)C12CC3CC(CC(C3)C1)C2`, -36% (inactive).
Regarding `O=C(NCCCCCCCCCNC(=O)C(F)(F)F)C(F)(F)F`, the inhibition is 8.3% (inactive).
The result for `CCOC(=O)c1c(NC(=O)CSc2nnc(C)c(=O)[nH]2)sc2c1CCC2` reads 7.7% (inactive); that for `O=C(Nc1ccc(-n2ccnc2P(=O)(O)c2ccccc2)cc1)c1ccccc1Br`, -9.1% (inactive); that for `Cc1cc(C)cc(N(CC(=O)Nc2c(C)n(C)n(-c3ccccc3)c2=O)S(C)(=O)=O)c1`, -3.1% (inactive).
Regarding `CN(C)/C=C(\C#N)C(=O)c1cccnc1Oc1ccc(F)cc1F`, the inhibition is 5.5% (inactive).
The same measure for `O=C(CSCc1c(Cl)cccc1Cl)NN1C(=O)c2ccccc2C1=O`: 7.6% (inactive); for `O=C(CSc1nnnn1C1CCCC1)Nc1ccc2c(c1)OCCO2`: -42.7% (inactive).
The same measure for `CCOC(=O)C1Sc2[nH]c(=O)sc2C(c2ccc(Cl)cc2)C1C(=O)OCC` (centres undefined): -11% (inactive); for `COC(=O)c1ccc(C(=O)OC)c(NC(=S)N2CCCCC2)c1`: 8.4% (inactive); for `Nc1ccc(-c2sc(N)nc2-c2ccccc2)cc1`: 1.6% (inactive).
`CC(N)C12CC3CC(CC(O)(C3)C1)C2` (centres undefined): the inhibition was -22.4% (inactive).
The result for `COc1ccccc1C1C2=C(COC2=O)Nc2cc3c(cc21)OCO3` (centres undefined) reads 39.9% (active); that for `O=C(Cn1cncn1)N/N=C/c1c2ccccc2cc2ccccc12`, 10.3% (inactive); that for `NS(=O)(=O)c1ccc(Nc2nc(-c3ccccc3)cs2)cc1`, 18.6% (inactive).
The result for `CCOC(=O)c1cc(NC(=O)c2ccc(Cl)cc2)c(=O)oc1-c1ccccc1` reads -5.2% (inactive); that for `COc1nc(-c2ccc(Cl)cc2)ccc1-c1noc(-c2cccs2)n1`, -5.8% (inactive); that for `COc1ccc(/C=N\NC(=O)c2sc(N)nc2C)cc1OC`, 1.2% (inactive).
The same measure for `Cc1cc(C)c([N+](=O)[O-])cc1-c1ccc(/C=N/NC(=O)c2nonc2N)o1`: -17.6% (inactive); for `Cc1ccc(N(CC(=O)Nc2cc(C)cc(C)c2)S(=O)(=O)c2cccc3nonc23)cc1`: 0.6% (inactive); for `O=C(/C=C/c1ccco1)Nc1ccc(Oc2ccccc2)cc1`: -2.7% (inactive).
Regarding `c1ccc(-n2nc3ccccc3n2)cc1`, the inhibition is 18% (inactive).
The same measure for `O=S(=O)(c1cccc2nonc12)N1CCN(c2cccc(Cl)c2)CC1`: -0.1% (inactive).
The result for `O=C(CN1CCCCCC1)Nc1ccc(Br)cc1Br` reads 5.3% (inactive); that for `Cc1ccc(C)n1-c1ccncc1`, 34.7% (active).
Take `CC1C/C(=N/NC(=O)c2cccs2)CC(C)(C)C1` (centres undefined): the inhibition was 25.5% (inactive).
Take `CC(C)(CNC(=O)c1cc(=O)[nH]c2ccccc12)N1CCOCC1`: the inhibition was 31% (active).
The result for `CCOc1ccc(Nc2nc(Cc3nnc(SCC(=O)NC4CCCC4)n3C)cs2)cc1` reads -8.9% (inactive); that for `Cc1cc(C)c2nc(NC(=O)c3ccc4c(c3)OCO4)sc2c1`, 9% (inactive).
The same measure for `O=C(CSCc1ccc([N+](=O)[O-])cc1)NCCSCc1ccccc1`: 8.4% (inactive); for `OC(c1ccccc1)c1nccn1Cc1ccccc1` (centres undefined): -26.3% (inactive).
As to `Cc1cccc(NC(=O)c2cc(N3C(=O)CCC3=O)ccc2Cl)n1`, the inhibition was 32.1% (active).
For `COc1ccccc1NC(=S)NC(=O)C(C)C`, the inhibition is 13.7% (inactive).
The result for `CSc1nc(N(C)NC(=O)c2cccc(C)c2)c2ccccc2n1` reads 34.2% (active).
The same measure for `CCOC(=O)c1c(N=CN(C)C)c(C#N)c2n1CCCC2`: 10.8% (inactive).
The result for `CCOc1ccccc1NC(=O)C1CCCN(C(=O)Nc2ccccc2)C1` (centres undefined) reads 40.5% (active).
In the case of `O=C(NCc1ccccc1Cl)c1csc2c1CCCCC2`, the inhibition is 6.8% (inactive).
`Cc1nc2c(-c3ccc(F)cc3)c(C)nn2c(C)c1CCC(=O)NCc1ccco1`: the inhibition is 8.1% (inactive).
The same measure for `CCc1ccc(/C=N/NC(=O)c2ccc(OC3CCCC3)cc2)s1`: 0.3% (inactive); for `Cc1ccc(-c2csc(N(Cc3ccco3)C(=O)c3cccs3)n2)cc1`: 0.8% (inactive); for `COC(=O)C1(O)CC(C(C)C)=NN1C(=O)c1ccc(Cl)cc1` (centres undefined): -3.2% (inactive).
Consider `Cc1ccc(NC(=S)Nc2ncccc2C)c(C)c1`, for which the inhibition is 8.4% (inactive).
For `COC(=O)c1c(CCl)noc1C(=O)NC(C)C`, the inhibition was -0.8% (inactive).
The result for `O=C(Oc1ccccc1C(=S)N1CCCCC1)c1cc([N+](=O)[O-])cc([N+](=O)[O-])c1` reads -5.6% (inactive); that for `Cc1n[nH]c(=O)n1-c1ccc(Oc2ccccc2)cc1`, 3.9% (inactive).
The result for `COc1ccc(NC(=O)CSc2nc(NS(=O)(=O)c3ccc(C)cc3)cc(=O)[nH]2)cc1` reads 0.1% (inactive); that for `Cc1cc(=O)[nH]c(SCc2cccc(F)c2)n1`, -8.1% (inactive); that for `S=c1[nH]nc(-c2ccco2)n1/N=C/c1ccc(Br)s1`, -1.5% (inactive).
The result for `COc1ccc(S(=O)(=O)Nc2ccc(F)cc2)c(C)c1C` reads 74% (active); that for `COC(=O)c1c(-c2cccs2)csc1NC(=O)CSc1ncnc2sc(C)c(C)c12`, -10.3% (inactive); that for `CC(C)c1ccc(N2CCN(C(=O)c3ccccc3NC(=O)/C=C(\C(=O)O)c3ccccc3)CC2)cc1`, -24.1% (inactive).
`Nc1ccccc1SCc1cc([N+](=O)[O-])cc2c1OCOC2`: the inhibition was -1.6% (inactive).
The same measure for `CCOc1ccc(NC(=O)C2CCCN(C(=O)Nc3ccccc3)C2)cc1` (centres undefined): 5.5% (inactive); for `O=C(CSc1nc2ncccc2[nH]1)Nc1ccc2c(c1)OCCO2`: 97% (active); for `CCN(CC)CCNc1ccc(Cl)cc1[N+](=O)[O-]`: -11.6% (inactive).
The result for `CCOc1ccccc1NC(=O)C1CCN(S(=O)(=O)c2c(C)nn(C)c2C)CC1` reads 13.5% (inactive); that for `CCCOC(=O)Nc1sc2c(c1C(=O)OCC)CCC2`, 4.6% (inactive).
The result for `Cc1noc(C)c1CSCC(=O)Nc1nc2ccc(Oc3ccccc3)cc2s1` reads -3.4% (inactive).
Take `O=C1c2ccccc2C(=O)N1CCC(c1ccccc1)c1ccco1` (centres undefined): the inhibition is -2.1% (inactive).
The result for `Cc1ccccc1NC(=O)Cc1nnc(SCC(=O)N2CCN(c3ccccc3)CC2)n1C` reads -36.6% (inactive); that for `O=C(NCCc1ccccc1)c1ccc(NC2=NC3CS(=O)(=O)CC3S2)cc1` (centres undefined), 0.8% (inactive); that for `CCC1(C)Cc2c(sc3[nH]c(=S)n(Cc4ccccc4)c(=O)c23)CO1` (centres undefined), -4.8% (inactive).
The same measure for `Cc1ccc(-n2nc(N)c3c(=O)oc(N(C)C)nc32)cc1`: -5.7% (inactive); for `COc1ccccc1NC(=O)/C=C/C(N)=O`: 43.6% (active).
The result for `CN(C)c1ccnc2sc3c(=O)n(-c4ccc(Cl)cc4)cnc3c12` reads -8.3% (inactive).
Consider `CC(=O)Nc1ccc(S(=O)(=O)N2CCN(C(=O)c3ccccc3F)CC2)cc1`, for which the inhibition is -10.6% (inactive).
The result for `COc1ccc(C(F)(F)F)cc1N/C=C\c1nnnn1-c1ccc(C)cc1` reads 7.9% (inactive); that for `Cc1cc2c(c(=O)n1C)C(C(C)C)C(C#N)=C(N)O2` (centres undefined), 3.4% (inactive); that for `O=C(COc1ccc2ccccc2c1)N1CCN(C(=O)c2cccs2)CC1`, 12.1% (inactive).
As to `CCc1nc(C)ccc1OCC(=O)N(CC)CC`, the inhibition was 5.7% (inactive).
The result for `COc1cc(/C=N/O)cc(Br)c1OCc1cccc(Cl)c1` reads -0.3% (inactive); that for `Cc1cc(=O)oc2cc(OC(C)C(=O)Nc3ccc(N4CCOCC4)cc3)ccc12` (centres undefined), 22.6% (inactive).
With `COc1ccccc1NC(=O)c1ccc(C)s1`, the inhibition was -3.2% (inactive).
With `Cc1ccc(SCC(=O)Nc2ncc(C)s2)cc1`, the inhibition was -75.7% (inactive).
The result for `C=CCn1c(COc2cccc3cccnc23)nnc1SCC(=O)OC` reads 30.7% (active); that for `Cc1cccc(COc2ccccc2/C=N/Nc2ccc([N+](=O)[O-])cc2)c1`, -18.1% (inactive); that for `Cc1ccc(-n2c(=O)cc(N3CCN(Cc4ccccc4)CC3)[nH]c2=O)cc1`, -36.5% (inactive).
The same measure for `CN1CC(c2ccccc2)C2(COc3ccccc3C2=O)C12C(=O)Nc1ccccc12` (centres undefined): -0.2% (inactive); for `CCc1ccccc1NC(=O)CSc1nnc([C@@H](NC(=O)OC(C)(C)C)C(C)C)o1`: 0.3% (inactive); for `CCOc1ccc(S(=O)(=O)Nc2nc3cc(OC)ccc3s2)cc1`: -6% (inactive).
The result for `COc1ccc(C2=NOC3(CC(=O)N(c4ccc(Cl)cc4)C3=O)C2)c(OC)c1` (centres undefined) reads 0.4% (inactive); that for `COC(=O)c1ccc(CSc2ccc3nnc(-c4ccccc4)n3n2)o1`, -0.1% (inactive); that for `CONC(=O)c1cc(OCC(F)(F)F)ccc1OCC(F)(F)F`, 4.4% (inactive).
For the compound `CSc1ccccc1-c1nnc(-c2ccc(Cl)cc2)o1`, the inhibition is -15.4% (inactive).
The same measure for `CC(=O)c1nn(-c2cccc(Br)c2)cc1C(=O)c1cccc2ccccc12`: -11.3% (inactive); for `CC(=O)c1cn(CCCCCCCCCCn2cc(C(C)=O)c(=O)[nH]c2=O)c(=O)[nH]c1=O`: -1.7% (inactive); for `O=C(Nc1ncc2c(n1)-c1ccccc1OC2)c1ccc(Cl)cc1`: 3.3% (inactive).
Take `Cn1c(CNc2nc(-c3ccccc3)cs2)nnc1SCC(=O)c1ccccc1`: the inhibition is -14.8% (inactive).
With `COc1cccc(/C=N/NC(=O)c2cccc([N+](=O)[O-])c2)c1OS(=O)(=O)c1ccc(C)cc1`, the inhibition is 1.2% (inactive).
The same measure for `CC1=NN(Cc2ccccc2)C(=O)/C1=C/c1ccc(N(C)C)cc1`: -0.4% (inactive); for `CCCNC(=S)NC1CC2CCCC(C1)N2CC(C)C` (centres undefined): -10.2% (inactive); for `Cc1nc(N2CCOCC2)nc2c1CCCC2`: 1.7% (inactive).
Take `CCN1CCN(C(=O)C2(NC(=O)Nc3cccc(F)c3)CCCCC2)CC1`: the inhibition was 9.4% (inactive).
With `Cc1cc(NC(=O)c2cccc(N3C(=O)CCC3=O)c2)no1`, the inhibition is -4.7% (inactive).
